# Measurements published in PubChem BioAssay (NCI).
# Several values for one entry are separate records, joined by “and”; a condition that tells them apart may be missing. Equal values may be shown once. The panel holds about 83,000 compounds, 20% with a hit somewhere; the sample as a whole holds those more often.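 Single-concentration screen, 48 h exposure, 96-well plates. Endpoint: percent growth. Below 10 = active.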 Activity calls are given as the source filed them.
# Key:
# Assay in all cases: NCI-60 one-dose screen, 48 h (100 = growth as untreated, 0 = no growth, -100 = all killed)
# [1] = test system: NCI-H23 lung
# [2] = test system: NCI-H226 lung
# [3] = test system: NCI-H322M lung
# [4] = test system: HOP-62 NSCLC
# [5] = test system: NCI-H460 lung
# [6] = test system: HOP-92 NSCLC
# [7] = test system: NCI-H522 lung; settings: 10 µM unless noted
# [8] = test system: A549/ATCC NSCLC
# [9] = test system: 786-0 renal
# [10] = test system: COLO 205 colon
smiles,measurement,setting,value
C[n+]1c(/C=C/c2ccc([N+](=O)[O-])cc2)ccc2ccccc21,growth,[1]; 10 µM unless noted,90.4% (inactive)
same,growth,[2]; 10 µM unless noted,87.9% (inactive)
same,growth,[3]; 10 µM unless noted,111% (inactive)
same,growth,[4]; 10 µM unless noted,97.4% (inactive)
same,growth,[5]; 10 µM unless noted,106% (inactive)
same,growth,[6]; 10 µM unless noted,110% (inactive)
same,growth,[7],102% (inactive)
same,growth,[8]; 10 µM unless noted,75.7% (inactive)
same,growth,[9]; 10 µM unless noted,111% (inactive)
same,growth,[10]; 10 µM unless noted,101% (inactive)
CCOC(=O)/C=C/c1ccc([N+](=O)[O-])o1,growth,[1]; 10 µM unless noted,73.7% (inactive)
same,growth,[2]; 10 µM unless noted,20.2% (inactive)
same,growth,[3]; 10 µM unless noted,96% (inactive)
same,growth,[4]; 10 µM unless noted,112% (inactive)
same,growth,[5]; 10 µM unless noted,95.6% (inactive)
same,growth,[6]; 10 µM unless noted,47.6% (inactive)
same,growth,[7],-55.1% (active)
same,growth,[8]; 10 µM unless noted,96.4% (inactive)
same,growth,[9]; 10 µM unless noted,75.8% (inactive)
same,growth,[10]; 10 µM unless noted,40.9% (inactive)
COc1cc(NS(C)(=O)=O)ccc1Nc1c2ccccc2nc2ccccc12,growth,[1]; 2.5 µM,8.63% (active)
same,growth,[1]; 10 µM,-3.53% (active) [middle of 4 runs]
same,growth,[2]; 10 µM unless noted,-8.63% [2.5 µM] (active)
same,growth,[3]; 10 µM unless noted,83.9% [2.5 µM] (inactive)
same,growth,[4]; 10 µM unless noted,18.2% [2.5 µM] (inactive)
same,growth,[5]; 10 µM unless noted,4.6% [2.5 µM] (active)
same,growth,[6]; 2.5 µM,9.79% (active)
same,growth,[6]; 10 µM,42.5% (inactive) and 10.3% (inactive)
same,growth,[8]; 2.5 µM,28.1% (inactive)
same,growth,[8]; 10 µM,12.9% (inactive) [middle of 4 runs]
same,growth,[9]; 10 µM unless noted,-3.06% [2.5 µM] (active)
same,growth,[10]; 10 µM unless noted,39.7% [2.5 µM] (inactive)
CC(=O)Nc1cccc2cc(O)ccc12,growth,[1]; 10 µM unless noted,99% (inactive) and 101% (inactive) and 103% (inactive)
same,growth,[2]; 10 µM unless noted,98.2% (inactive) and 98.1% (inactive) and 102% (inactive)
same,growth,[3]; 10 µM unless noted,110% (inactive) and 116% (inactive)
same,growth,[4]; 10 µM unless noted,100% (inactive) and 93.1% (inactive) and 95.8% (inactive)
same,growth,[5]; 10 µM unless noted,114% (inactive) and 103% (inactive) and 105% (inactive)
same,growth,[6]; 10 µM unless noted,64.6% (inactive) and 88.7% (inactive) and 73.6% (inactive)
same,growth,[7],101% (inactive) and 109% (inactive) and 84.1% (inactive)
same,growth,[8]; 10 µM unless noted,118% (inactive) and 111% (inactive) and 98.6% (inactive)
same,growth,[9]; 10 µM unless noted,109% (inactive) and 104% (inactive) and 98.9% (inactive)
same,growth,[10]; 10 µM unless noted,106% (inactive) and 110% (inactive) and 104% (inactive)
O=C(Nc1cccc(Br)c1)Oc1cccc2cccnc12,growth,[1]; 10 µM,106% (inactive)
same,growth,[1]; 100 µM,-21% (active)
same,growth,[2]; 10 µM,106% (inactive)
same,growth,[2]; 100 µM,63.1% (inactive)
same,growth,[3]; 10 µM,117% (inactive)
same,growth,[3]; 100 µM,84.9% (inactive)
same,growth,[4]; 10 µM,102% (inactive)
same,growth,[4]; 100 µM,50.1% (inactive)
same,growth,[5]; 10 µM,104% (inactive)
same,growth,[5]; 100 µM,8.11% (active)
same,growth,[6]; 10 µM,83% (inactive)
same,growth,[6]; 100 µM,49.2% (inactive)
same,growth,[7],-56.9% [100 µM] (active)
same,growth,[8]; 10 µM,99.1% (inactive)
same,growth,[8]; 100 µM,20.7% (inactive)
same,growth,[9]; 10 µM,94.9% (inactive)
same,growth,[9]; 100 µM,88.6% (inactive)
same,growth,[10]; 10 µM,117% (inactive)
same,growth,[10]; 100 µM,51.8% (inactive)
CCOC(=O)/C(=C\c1ccc(-c2ccccc2)cc1)C(C)=O,growth,[1]; 10 µM unless noted,100% (inactive)
same,growth,[2]; 10 µM unless noted,101% (inactive)
same,growth,[3]; 10 µM unless noted,97.3% (inactive)
same,growth,[4]; 10 µM unless noted,110% (inactive)
same,growth,[5]; 10 µM unless noted,103% (inactive)
same,growth,[6]; 10 µM unless noted,101% (inactive)
same,growth,[7],87.6% (inactive)
same,growth,[8]; 10 µM unless noted,111% (inactive)
same,growth,[9]; 10 µM unless noted,105% (inactive)
same,growth,[10]; 10 µM unless noted,104% (inactive)
CCC(CC)COC(=O)c1ccc(O)c(O)c1,growth,[1]; 10 µM unless noted,81% (inactive)
same,growth,[2]; 10 µM unless noted,63.9% (inactive)
same,growth,[3]; 10 µM unless noted,85.3% (inactive)
same,growth,[4]; 10 µM unless noted,50.3% (inactive)
same,growth,[5]; 10 µM unless noted,73.8% (inactive)
same,growth,[6]; 10 µM unless noted,31.1% (inactive)
same,growth,[7],-5.6% (active)
same,growth,[8]; 10 µM unless noted,52% (inactive)
same,growth,[9]; 10 µM unless noted,78.5% (inactive)
same,growth,[10]; 10 µM unless noted,95.7% (inactive)
Cc1ccc2c(ccc3c[n+]4c5ccccc5ccc4n32)c1,growth,[1]; 10 µM unless noted,10.4% (inactive)
same,growth,[2]; 10 µM unless noted,7.48% (active)
same,growth,[3]; 10 µM unless noted,12.7% (inactive)
same,growth,[4]; 10 µM unless noted,0.81% (active)
same,growth,[5]; 10 µM unless noted,1.99% (active)
same,growth,[6]; 10 µM unless noted,-11.1% (active)
same,growth,[7],-33.4% (active)
same,growth,[8]; 10 µM unless noted,4.82% (active)
same,growth,[9]; 10 µM unless noted,27.4% (inactive)
same,growth,[10]; 10 µM unless noted,-34.2% (active)
CNc1ccc(N)cc1,growth,[1]; 10 µM unless noted,103% (inactive)
same,growth,[2]; 10 µM unless noted,96.4% (inactive)
same,growth,[3]; 10 µM unless noted,103% (inactive)
same,growth,[4]; 10 µM unless noted,106% (inactive)
same,growth,[5]; 10 µM unless noted,106% (inactive)
same,growth,[6]; 10 µM unless noted,135% (inactive)
same,growth,[7],87.5% (inactive)
same,growth,[8]; 10 µM unless noted,111% (inactive)
same,growth,[9]; 10 µM unless noted,110% (inactive)
same,growth,[10]; 10 µM unless noted,141% (inactive)
C=C(Cl)C(=NC(C)(C)C)Nc1ccccc1C,growth,[1]; 10 µM unless noted,98.8% (inactive)
same,growth,[2]; 10 µM unless noted,102% (inactive)
same,growth,[3]; 10 µM unless noted,109% (inactive)
same,growth,[4]; 10 µM unless noted,92.4% (inactive)
same,growth,[5]; 10 µM unless noted,106% (inactive)
same,growth,[6]; 10 µM unless noted,84.9% (inactive)
same,growth,[7],67.7% (inactive)
same,growth,[8]; 10 µM unless noted,111% (inactive)
same,growth,[9]; 10 µM unless noted,97.9% (inactive)
same,growth,[10]; 10 µM unless noted,55.2% (inactive)
CN(C)C(=O)c1ccc(SC(=S)NCc2ccccc2)cc1,growth,[1]; 10 µM,109% (inactive)
same,growth,[1]; 100 µM,5.21% (active)
same,growth,[2]; 10 µM,112% (inactive)
same,growth,[2]; 100 µM,102% (inactive)
same,growth,[3]; 10 µM,110% (inactive)
same,growth,[3]; 100 µM,58.2% (inactive)
same,growth,[5]; 10 µM,105% (inactive)
same,growth,[5]; 100 µM,8.96% (active)
same,growth,[6]; 10 µM unless noted,-10.3% [100 µM] (active)
same,growth,[7],-48.7% [100 µM] (active)
same,growth,[8]; 10 µM,105% (inactive)
same,growth,[8]; 100 µM,34.4% (inactive)
same,growth,[9]; 10 µM,109% (inactive)
same,growth,[9]; 100 µM,-17.6% (active)
same,growth,[10]; 10 µM,101% (inactive)
same,growth,[10]; 100 µM,-11.4% (active)
